This is an account of results in PubChem BioAssay AID687014 (The Scripps Research Institute Molecular Screening Center, 2013).

Each structure is given as a SMILES string. Hit rate of the full screen: of about 370,000 compounds, about 6,800 (1.8%) were called active.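 The calls were made as follows: active = activation above a cutoff set at the mean of all screened compounds plus 3 SD (cut at about 10% in these data); inactive = the rest.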 The full list was thinned out, with actives kept by preference.

The experiment concerns Nuclear hormone receptor DAF-12 (Heterodera glycines), GAL4 fusion. As to the kind of experiment: H. glycines DAF-12 receptor agonists, primary screen, cell-based, luminescence, HEK293, GAL4 fusion, UAS-luciferase (AID 687014).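 Also: 0% = DMSO wells and 100% = sodium butyrate wells.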 The conditions noted are these: HEK293 GAL4-hgDAF12 UAS-luciferase reporter, agonist luminescence; at 6.8 µM; hits give high values; normalized to butyrate control. (A reporter such as luciferase makes a cellular process visible.)
As to `COc1cccc(N2CCN(CC(=O)N(C)Cc3ccc(F)cc3)CC2)c1`, the activation is 2.78% (inactive).

As to `CCC(NC(=O)C1C2C=CC3(CN(Cc4ccccc4)C(=O)C13)O2)c1ccccc1` (configuration not stated), the activation is -3.86% (inactive).

With `Cc1ccc(NC(=O)c2csc3c2CCCC3)cc1`, the activation is 23% (active).

Consider `COC(=O)[C@]12C[C@H](CC(=O)N3CCN(C(=O)C4CC4)CC3)C(=O)N(CCC3=CCCCC3)C1=C[C@H](C(C)C)O[C@@H]2C1CC1`, for which the activation was 1.54% (inactive).

For `Cc1cc(OC(=O)NCCc2ccc(F)cc2)ccc1F`, the activation is 0.78% (inactive).

For `COc1cc(/C=N/Nc2nc3ccccc3s2)ccc1O`, the activation was 15% (active).

Take `COc1ccccc1Cc1c(-c2ccc(F)cc2)nc2ccc(C)cn12`: the activation was 9.36% (inactive).

For the compound `CCCC[C@H]1C2CC(OC(=O)NCc3ccccc3)C(C2)[C@H]2CCCCN21` (some centres not stated), the activation is -3.36% (inactive).

For the compound `CCN(c1cccc(C)c1)S(=O)(=O)c1ccc(-c2coc(C)n2)cc1`, the activation is -2.39% (inactive).

On to `CCN(CC)S(=O)(=O)c1ccc(-c2cn3ccc(C)cc3n2)cc1`, for which the activation is 10.8% (active).

Consider `CCCC1CCC2(CCCN2CCOC(=O)NCc2ccccc2)CC1` (configuration not stated), for which the activation is -0.9% (inactive).

With `O=c1oc(/C=C/c2ccccc2)nc2ccccc12`, the activation was 16% (active).

As to `COC(=O)c1ccc(CSc2nnc(NC(C)C)s2)cc1`, the activation was -0.67% (inactive).

As to `COc1cccc(N(CC(=O)NC2CCCC2)C(=O)Cn2nnc(-c3ccc(C)o3)n2)c1`, the activation is 0.01% (inactive).

As for `COc1ccccc1CCNS(=O)(=O)c1cc2c3c(c1)C(C)C(=O)N3CCC2` (configuration not stated), the activation was -1.65% (inactive).

`COC(=O)C1CN(CCc2ccccc2)CCS(=O)(=O)N1Cc1ccc(F)cc1` (configuration not stated): the activation is 2.5% (inactive).

As to `Cc1cccc(N2C(=O)SC(N(CC(=O)O)c3cccc(C)c3)C2=O)c1` (configuration not stated), the activation is 2.06% (inactive).

As for `CCSc1nsc(NC(=O)Nc2cccc(C(C)=O)c2)n1`, the activation was 8.65% (inactive).

Regarding `N#Cc1c(NC(=O)C2CC(Cl)=CCC2C(=O)O)sc2c1CCCCC2` (configuration not stated), the activation was -1.72% (inactive).

Regarding `O=C(NCCC1=CCCCC1)C1CCN(S(=O)(=O)c2ccc(Cl)s2)CC1`, the activation was -1.78% (inactive).

Regarding `CC(C)(C)c1ccc(C(=O)Nc2cc(Cl)c(Br)cc2C(=O)O)cc1`, the activation is -1.36% (inactive).

`CCCNC(=O)c1cc2c(c(-c3cccc(-c4ccc(C#N)cc4)c3)n1)[C@@H](CCO)N(C(=O)CC)C2`: the activation was -0.02% (inactive).

For `O=C(OC12CCCN(C1)/C(=C/c1ccccc1)C2)c1ccco1` (configuration not stated), the activation is -2.49% (inactive).

Regarding `COc1ccc(-n2c(SCC(=O)NC3CCCC3)nnc2-c2ccncc2)cc1`, the activation is -0.49% (inactive).

For `Cc1ccccc1Nc1nc(N)nc(CSc2ccccc2)n1`, the activation was 16.4% (active).

`COc1ccc(CN(CCN2CCOCC2)C(=O)c2ccc(C)cc2)cc1OC`: the activation is 2.69% (inactive).

With `O=C(COC(=O)CNC(=O)c1ccccc1F)NCC(F)(F)F`, the activation was -2.85% (inactive).

`NS(=O)(=O)c1ccc2nc(NC(=O)CS(=O)(=O)c3ccc(F)cc3)sc2c1`: the activation was 2.11% (inactive).

As for `Cc1ccc2nc(CN(C)C(=O)[C@@H](Cc3ccccc3)NC(=O)[C@H]3O[C@@H](n4ccc(=O)[nH]c4=O)[C@H](O)[C@@H]3O)[nH]c2c1`, the activation is -0.28% (inactive).

`CC(C)C(=O)Nc1cccc(C(=O)Nc2ccc3c(c2)OCO3)c1`: the activation is 14.9% (active).

In the case of `CC(C)NC(=S)N1CCN(S(C)(=O)=O)CC1`, the activation is 2.81% (inactive).

In the case of `COC(=O)[C@]12C[C@H](CC(=O)N3CCOCC3)C(=O)N(Cc3ccc(Cl)cc3Cl)C1=C[C@H](COCc1ccccc1)O[C@@H]2C`, the activation is -2.38% (inactive).

Turning to `CNC(=S)N1N=C(c2ccccc2)CC1c1ccc(Br)cc1` (configuration not stated), the activation is -1.01% (inactive).

With `CCOc1ccc(-n2c(SCC(=O)Nc3cc(C)c(NC(=O)c4ccccc4)cc3OC)nnc2-c2cccc(Cl)c2)cc1`, the activation was -2.83% (inactive).

In the case of `N#Cc1c(NCCO)ccc([N+](=O)[O-])c1NCCO`, the activation is -1.17% (inactive).

For the compound `Cc1ccc(-n2c(C)cc(C(=O)CSc3nnc4ccccn34)c2C)cc1`, the activation is 11.6% (active).

For the compound `Cc1ccc(NC(=S)Nc2ncccc2C)c(C)c1`, the activation is 11.8% (active).

Consider `Cc1cnc(NC(=O)c2ccccn2)s1`, for which the activation was 16.5% (active).

For the compound `O=C1NC[C@H](CCCCN2C[C@H](Cc3ccccc3)N(Cc3ccccc3)C(=O)C2=O)N(CCc2ccc(O)cc2)C1=O`, the activation was 0.18% (inactive).

With `CN(C(=O)CSc1nc(C2CC2)nc2ccccc12)c1nc(-c2ccccc2)cs1`, the activation is 0.14% (inactive).

Take `COc1ccc(C(=O)N/N=C(\C)CC(=O)Nc2ccc(Cl)cn2)cc1`: the activation was 0.32% (inactive).

For `CCN1C(=O)N[C@@H]2C[C@H](C(=O)N3CCCC3)[C@H](C)[C@H](c3ccccc3)C[C@@H]21`, the activation is 5.37% (inactive).

On to `Cc1ccc(S(=O)(=O)NCCC(=O)NCc2ccc(Cl)cc2)cc1C`, for which the activation was 1.13% (inactive).

With `CC1CC(C)CN(CCCNC(=O)c2csc3c2CCCCC3)C1` (configuration not stated), the activation was 1.68% (inactive).

Consider `CCOC(=O)[C@H]1CCC[C@@H](NS(=O)(=O)c2ccc(NC(C)=O)cc2)C1`, for which the activation is 1.29% (inactive).

As for `COc1ccc2c(C(C)c3ccc(N)cc3)cn(C)c2c1` (configuration not stated), the activation is 0.29% (inactive).

Turning to `O=C(N/N=C/c1sc(N2CCCCC2)nc1-c1cccs1)c1cccnc1`, the activation is 1.92% (inactive).

In the case of `CCOc1ncccc1C(=O)Nc1ccc2c(c1)OCCO2`, the activation was -3.84% (inactive).

For the compound `CC(C)C[C@H](NC(=O)CC1CCCC1)C(=O)N1CCC[C@H]1C(=O)NCc1ccccc1`, the activation is -4.65% (inactive).

For `CC(C)Cn1c(SCC(=O)Nc2ccc(Cl)cc2F)nc(O)cc1=O`, the activation is -0.64% (inactive).

Turning to `CCC(=O)OCCCN1C(=O)CCC12CCC(c1ccccc1)CC2` (configuration not stated), the activation is -0.73% (inactive).

Turning to `COC(=O)N1Cc2ccnnc2CC1c1ccccc1Br` (configuration not stated), the activation is 0.66% (inactive).

Regarding `Oc1ccc(-n2nnnc2SCc2c(F)cccc2Cl)cc1`, the activation is 0.63% (inactive).

Turning to `CCOC(=O)C1=CN(Cc2ccc(Br)cc2)S(=O)(=O)N(C)C1C` (configuration not stated), the activation is 0.23% (inactive).

With `O=C(Nc1ccc(F)cc1)c1cc2c(s1)CCCC2`, the activation was 10.8% (active).

Turning to `O=C(NC(CC(=O)N1CCN(c2ccccc2)CC1)c1ccccc1)c1ccccc1Cl` (configuration not stated), the activation is -0.02% (inactive).

On to `COc1ccc(OC)c(CNC(=O)c2cc(=O)[nH]c3ccc(S(=O)(=O)N4CCCC4)cc23)c1`, for which the activation was 5.76% (inactive).
